These results are taken from PubChem BioAssay (EPA / NIEHS).

Calls of active or inactive are those of the source. How the source made its calls, unless noted: active means hit-call score of the fitted dose curve at least 0.9, where 1 is the maximum; inconclusive means response in the unintended direction; inactive means score below 0.9.

The first test concerns rat Monoamine Oxidase, MAO-A, Central (MAOAC), gene 29253. Nature of the test: NVS_ENZ_rMAOAC: NovaScreen (NVS) Enzymatic Assay for rat Monoamine Oxidase, MAO-A, Central (MAOAC) (AID 2283243).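 Further: potency refers to inhibition seen as signal drop below DMSO baseline.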 In outline:
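Rat brain tissue extract served as the cell-free enzyme source; activity was measured by radiometric scintillation counting 1.5 hours after compound addition. Loss of signal relative to DMSO baseline indicated inhibition; primary screen at 25 uM in duplicate.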
With `CCN(CC)c1ccc2c(C)cc(=O)oc2c1`, the half-maximal activity concentration (AC50) is 8.36 µM (active).

On to `O=C1c2ccccc2C(=O)c2c(O)ccc(O)c21`, for which the half-maximal activity concentration (AC50) was 18.3 µM (active). Regarding `CCN(CC)CCNc1ccc(CNC=O)c2sc3ccc(OC)cc3c(=O)c12`, the AC50 is 25 µM (active).

`Cc1nc(-c2ccc3c(c2)CCN(CCC2CCC(NC(=O)/C=C/c4ccc(F)cc4)CC2)CC3)no1` (configuration not stated): the result was inactive.

Test system in another test: not listed separately
Nature of the test: CCTE_Harrill_HTTr_Apoptosis_PRF_DMEM_12hr: (Pilot) CCTE's 12-hour Apoptosis Assessment for the High-Throughput Transcriptomics (HTTr) Platform, in MCF-7 cells cultured in phenol red-free DMEM + 10% charcoal-stripped fetal bovine serum, Harrill Lab (AID 2283985; active means hit-call score of the fitted dose curve at least 0.9, where 1 is the maximum; inactive means score below 0.9). In outline: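 MCF-7 cells in phenol red-free DMEM with 10% charcoal-stripped FBS, eight-point dilution series, 12 h exposure. Caspase-3/7 activation imaged by high content imaging with CellEvent Green reagent; bidirectional fit vs DMSO.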
`CC(C)CCCCCCc1ccc(O)cc1`: the half-maximal activity concentration (AC50) was 61.8 µM (active). `CC[C@H](C)C(=O)O[C@H]1C[C@@H](C)C=C2C=C[C@H](C)[C@H](CC[C@@H]3C[C@@H](O)CC(=O)O3)[C@H]21`: the result was inactive. Turning to `Nc1nc(Cl)nc2c1ncn2[C@H]1C[C@H](O)[C@@H](CO)O1`, the result was inactive.
